This is a sample that favours compounds with a hit; in the whole collection about 4.2% have one here.
Mito fusion act – qHTS Assay for Small Molecule Inhibitors of Mitochondrial Division or Activators of Mitochondrial Fusion; S. cerevisiae fusion-defective mutant growth rescue, CellTiterGlo 48 h; Potency, µM (series often up to 46.1 µM), for inactives: at the top dose growth rescue (activation), most hits filed as activators; 0.23% of 320,000 active; further: % of control where 0% means no effect; nearly all actives have a fitted effect of over 45% in size
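Compounds are tested for their ability to restore growth of mitochondrial fusion-defective yeast strains at non-permissive 37C in YPEG medium over 48 hours. Viability is quantified by luciferase luminescence.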
A-T KAP1 phos – qHTS Assay for Identifying a Potential Treatment of Ataxia-Telangiectasia. F2112 A-T fibroblasts, KAP-1 phosphorylation AlphaLISA; neocarzinostatin DNA damage 30 min before lysis. Potency, µM (top dose mostly 57.5 µM), without a hit: at the highest dose activation, actives largely listed as activators. 0.19% of 320,000 active. AID 485349, 2010; further: % of control where 0% means no effect; nearly all actives have a fitted effect of over 45% in size
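hTERT-immortalized A-T patient fibroblasts (F2112), 500 cells/well in OPTI-MEM, 1% FBS, got compounds for 60 min, then NCS for 30 min at 37C. Lysates were then assayed for phospho-KAP-1 by AlphaLISA (anti-pKAP1 donor, anti-KAP1 acceptor beads), 6 hr at 25C.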
SW480 rerep – A quantitative high throughput screen for small molecules that induce DNA re-replication in SW480 colon adenocarcinoma cells. SW480 DNA re-replication, Hoechst DNA content imaging, 48 h. Potency, µM (doses to about 46.1 µM), for inactives: at the highest dose re-replication activation, usual class: activators. 1.8% of 340,000 active; further: % of control where 0% means no effect; nearly all actives have a fitted effect of over 55% in size
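Hoechst fluorescence of nuclei (405 nm excitation, 500-530 nm emission) measured by plate-scanning imager after 48 hr compound exposure at 37 C; re-replication scored as increased number of nuclei with elevated intensity.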
MCF10A rereplic – A quantitative high throughput screen for small molecules that induce DNA re-replication in MCF 10a normal breast cells. 2.9% of 350,000 active. MCF 10A DNA re-replication, Hoechst nuclear intensity, 48 h. AID 624296, 2012. Potency, µM (series often up to 46.1 µM), for inactives: at the highest dose activity, positive = re-replication, most hits filed as activators; further: % of control where 0% means no effect; nearly all actives have a fitted effect of over 50% in size
Integrin act MD – qHTS for Activators of Integrin-Mediated Alleviation for Muscular Dystrophy; AID 624291, 2012; alpha7betagal myoblasts, beta-gal FDG fluorescence, 48 h; 0.064% of 350,000 active; Potency, µM (top dose mostly 38.3 µM), without a hit: at the highest dose activation, most hits filed as activators;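 further: 100% = response of the positive control SU9516; nearly all actives have a fitted effect of over 60% in size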
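alpha7betagal+/- myoblasts (passage 13, 250/well) treated 48 h at 37C with compounds at 1:260 dilution of DMSO stock. Lysed, then beta-galactosidase activity read as FDG fluorescence (ex 480/em 540) after 30 min, with pre-read for autofluorescence.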
Starred values were filed as active, the others as inactive; ? = inconclusive; . = not tested or not shown; [ ] = remark or other dose. The call rests on the fitted dose curve; in most records, active means well fitted activation curve with a large enough effect; inconclusive means small, poorly fitted or top-dose-only effect; inactive means no such curve, though single readings can be large or run the other way. Potency means the concentration at half of the fitted maximal effect.

SMILES | Mito fusion act | A-T KAP1 phos | SW480 rerep | MCF10A rereplic | Integrin act MD
N#Cc1cc2c(nc1SCC(=O)Nc1cc(Cl)ccc1Cl)C1CCN2CC1 | 24.1% | 3.1% | ? | 0.581µM* | -64.7%
CN(C)C(=O)Oc1ccc(OCc2n(C)c3ccccc3[n+]2C)cc1 | 0.7% | 2.2% | 16.4µM* | 4.5% | 14.8%
CC1=CC2/C=C(\C)CCC(O)C(O)/C=C/C(=O)C23C(=O)NC(CC(C)C)C3C1C (stereo unspecified) | -6.5% | 20.0% | 18.4µM* | ? | -20.8%
CC1CCC2(CC1)NC(=O)N(NC(=O)CCl)C2=O (stereo unspecified) | 5.4% | -2.2% | 0.1% | 8.4% | -16.3%
CCCCCn1c(N)c(C(=O)NCCN2CCOCC2)c2nc3ccccc3nc21 | -27.9% | 8.1% | 2.91µM* | ? | -8.1%
COc1cc(NS(=O)(=O)c2ccc3c(c2)oc(=O)n3C)cc(OC)c1OC | 1.2% | 3.6% | 20.6µM* | ? | -11.1%
CCn1c(O)c(C=NCc2cccs2)c(=O)n(CC)c1=S | -3.1% | 0.9% | -1.5% | ? | -1.8%
CC1CC[C@@]2(NC1)OC1CC3C4CC[C@@H]5CC(O)CC[C@@]5(C)C4CC[C@]3(C)C1C2C (stereo partly specified) | . | . | -2.8% | 13.8% | .
COc1c(C)cc(C(=O)C2CCCN(Cc3cccc(O)c3)C2)cc1C (stereo unspecified) | -15.2% | 2.9% | -16.1% | 6.51µM* | -12.9%
Cc1nn(Cc2ccccc2Cl)c(Cl)c1C(=O)O | 3.1% | -1.1% | 2.5% | -4.1% | 0.0%
C[C@H]1CN([C@@H](C)CO)C(=O)c2cccc(NC(=O)c3ccc(-c4nccs4)cc3)c2O[C@@H]1CN(C)C(=O)Nc1cccc2ccccc12 | . | 2.7% | -1.7% | -1.0% | -10.1%
CCCNC(=O)c1c(N)n(CC2CCCO2)c2nc3ccccc3nc12 (stereo unspecified) | -3.7% | ? | 16.4µM* | 18.4µM* | 23.2%
COCCCn1c(N)c(C(=O)NCCC(C)C)c2nc3ccccc3nc21 | 9.9% | ? | ? | ? | -26.4%[7.66 µM]
N#Cc1cc2c(nc1SCC(=O)Nc1ccc(Cl)cc1)C1CCN2CC1 | 3.2% | 3.0% | ? | 187.2% | -17.7%[7.66 µM]
COCCOC(=O)c1c(C)n(C)c2ccc(OC(=O)N(C)C)cc12 | 1.4% | -2.7% | -12.8% | -11.6% | 2.7%
CCC(C)NC(=O)CCC(=O)OC1O[C@H]2OC3(C)CC[C@H]4[C@H](C)CCC(C1C)C24OO3 (stereo partly specified) | 21.5% | -2.8% | 18.4µM* | ? | -10.5%
CCN[C@]1(c2cccs2)CCCCC1=O | . | . | 0.8%[20.6 µM] | -0.1%[20.6 µM] | .
Cc1ccc(NC(=O)C2C3CCCC2C3c2ccccc2)c(C)c1 (stereo unspecified) | 0.5% | 0.8% | 1.7% | ? | 9.7%
CCCCCCn1c(N)c(C(=O)NCCN2CCOCC2)c2nc3ccccc3nc21 | -30.4% | 26.4% | 20.6µM* | 0.82µM* | -56.4%
CCn1c(O)c(C(=O)CC2NCCc3ccccc32)c(=O)n(CC)c1=S (stereo unspecified) | 8.9% | -8.9% | 1.6% | 20.6µM* | -19.5%
COc1c(C)cc(C(=O)C2CCCN(Cc3cccc(C)n3)C2)cc1C (stereo unspecified) | -4.3% | 3.8% | -117.5% | 26.8% | 0.0%
COc1ccc(CCNC(=O)c2c(N)n(CCN3CCOCC3)c3nc4ccccc4nc23)cc1OC | 8.5% | 11.4% | -2.4% | 6.7% | 15.6%
COc1ccc(NC(=O)c2c(C)nn(Cc3ccccc3Cl)c2Cl)cc1Cl | 1.5% | -2.1% | -4.9% | 16.4µM* | -7.7%
COc1cc(/C=C(/C)[N+](=O)[O-])ccc1OCc1ccccc1Cl | -19.1% | -3.0% | 3.26µM* | 3.66µM* | -66.4%
COC(=O)c1ccccc1C(=O)c1ccc(OCCN2CCCCC2)cc1 | . | . | -6.1% | ? | .

Compound activity (PubChem)
